SARS PLpro yeast = inhibitors of SARS-CoV papain-like protease in yeast | S. cerevisiae expressing SARS-CoV PLpro, growth rescue | Potency, µM (top dose mostly 32.9 µM), usual class: activators | 330,000 tested, 0.19% active | AID 485353; calls by dose curve; further: nearly all actives have a fitted effect of over 55% in size
MARV entry inh = Marburg virus entry inhibition; Potency, µM (doses to about 37.8 µM), actives largely listed as inhibitors; AID 540276; Marburg virus pseudotyped entry inhibition, cell reporter; 300,000 tested, 1.8% active; calls by dose curve; tested in HEK293 cells
HCMV inh = inhibitors of human cytomegalovirus. HFF cells, HCMV-luciferase reporter, 72 h; hits give low values. activity change, negative = inhibition, % at 57.5 µM. 410,000 tested, 4.5% active; in the data active means activity change below about -60%; inconclusive means no clear call, values can overlap the other calls; inactive means above about -39%
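HFF cells seeded 16 h at 37C, treated with compounds, infected with luciferase-reporter HCMV at MOI 1 PFU/cell; luciferase read at 72 h post infection, normalized to buffer-only and Salinomycin controls.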
FMDV antiviral = foot and mouth disease virus antiviral activity. FMDV antiviral cell-based qHTS. Potency, µM (top dose mostly 57.9 µM), usual class: inhibitors. 410,000 tested, 1.2% active; calls by dose curve; tested in HEK293T cells; further: read-out not given here; nearly all actives have a fitted effect of over 45% in size
HCV inhibitor = HCV inhibition | Huh7.5.1 HCVcc-Cre infection, luciferase reporter, 44 h | Potency, µM (highest dose often 41.8 µM), actives largely listed as inhibitors | 340,000 tested, 3.4% active | AID 651820; active means well fitted inhibition curve with a large enough effect; inconclusive means small, poorly fitted or top-dose-only effect, or another doubt; inactive means no such curve, though single readings can be large or run the other way
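Whole-lifecycle infectious HCVcc-Cre system; cells 1,000/well, compound then virus (~0.5 moi) added 4 h after plating, 44 h culture. Luciferase read 15 sec following 15 min substrate incubation, room temp.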
LASV entry inh = Lassa virus entry inhibition. Lassa virus pseudotype entry inhibition, cell reporter. Potency, µM (titrated, usually from 37.9 µM), most hits filed as inhibitors. 300,000 tested, 1.2% active. AID 540256; calls by dose curve; tested in HEK293 cells; further: nearly all actives have a fitted effect of over 50% in size
Large screens that a line does not name were inactive; ! = a repeat was not active. Most compounds without a hit are left out; they make up all but 8% or so of the library.

COc1ccc2c(C)cc(SCn3nnc4ccccc4c3=O)nc2c1	HCMV inh -65
Cc1nc(N2CCCC2)ncc1C(=O)Nc1ccc(F)cc1F	none (no result: SARS PLpro yeast, MARV entry inh, HCV inhibitor)
CN(C(=O)c1cccc(NC(=O)C2CCN(C(=O)OC(C)(C)C)CC2)c1)C1CCCCC1	FMDV antiviral inconclusive, HCV inhibitor 10µM (no result: MARV entry inh, LASV entry inh)
Oc1ccc(N=Nc2ccc3c(c2)OCCO3)c2cccnc12	MARV entry inh inconclusive, HCMV inh -98, FMDV antiviral inconclusive, HCV inhibitor inconclusive, LASV entry inh inconclusive
Cc1ccc(CNC(=O)c2cc3c(=O)n(Cc4cccnc4)ccc3nc2C)cc1	none (no result: SARS PLpro yeast, MARV entry inh, HCV inhibitor)
O=C1c2ccccc2NC(c2ccc(Cl)cc2Cl)N1O (stereo not given)	SARS PLpro yeast 14µM
COc1ccc(NC(=O)CC2C(=O)N(c3ccc(C)cc3)C(=O)N2CCc2ccccc2)cc1 (stereo not given)	MARV entry inh inconclusive, LASV entry inh inconclusive (no result: SARS PLpro yeast, HCV inhibitor)
CCOC(=O)c1ccccc1NC(=O)COc1coc(CN2CCc3ccccc32)cc1=O	MARV entry inh inconclusive, HCV inhibitor inconclusive
O=[N+]([O-])c1cc([N+](=O)[O-])c2cc3ccccc3nc2c1	MARV entry inh inconclusive, FMDV antiviral 28.2µM, HCV inhibitor inconclusive, LASV entry inh inconclusive
CCc1ccc2nc(/N=C(\N)NC(=O)c3ccccc3)nc(C)c2c1	HCV inhibitor inconclusive
Cc1cc(C)c2cc3c(N)c(C(=O)N4CCc5ccccc5C4)sc3nc2c1	HCV inhibitor inconclusive (no result: FMDV antiviral)
COc1ccc(/C=C/c2nc3ccccc3n2Cc2ccccc2OC)cc1	MARV entry inh inconclusive, HCMV inh -98, HCV inhibitor inconclusive, LASV entry inh inconclusive
CCC(=O)N1CCCc2cc(S(=O)(=O)Nc3ccc(C)c(C)c3)ccc21	LASV entry inh inconclusive (no result: SARS PLpro yeast, HCV inhibitor)
CC(C)(C)C(=O)Nc1ccc2nc(SCCOc3ccccc3Cl)sc2c1	FMDV antiviral inconclusive, LASV entry inh inconclusive (no result: SARS PLpro yeast, HCV inhibitor)
COc1cccc(N2CCN(C(=O)C3CCCN(S(=O)(=O)c4ccc5c(c4)oc(=O)n5C)C3)CC2)c1 (stereo not given)	HCMV inh -79!, FMDV antiviral inconclusive, HCV inhibitor 13µM
Cc1ccc(S(=O)(=O)c2nnn3c2nc(NCCc2ccccc2)c2sccc23)cc1	HCMV inh -65.3 (no result: SARS PLpro yeast, MARV entry inh, HCV inhibitor)
CC(C)(C)c1nc(SCC(=O)N2CC(=O)Nc3ccccc32)c2ccccc2n1	none
Nc1ccc(Br)c2cccnc12	MARV entry inh inconclusive, HCV inhibitor inconclusive
CC1Sc2ccc(S(=O)(=O)CCC(=O)N3CCN(c4ccccc4)CC3)cc2NC1=O (stereo not given)	HCMV inh inconclusive, FMDV antiviral inconclusive, HCV inhibitor inconclusive, LASV entry inh inconclusive
O=C(C1CCN(S(=O)(=O)c2ccc(F)cc2)CC1)N1CC=C(c2ccccc2)CC1	HCMV inh -101, HCV inhibitor inconclusive, LASV entry inh inconclusive
CCOc1ccc(S(=O)(=O)N(CC(=O)Nc2ccc3c(c2)OCO3)c2ccccc2)cc1	HCMV inh inconclusive (no result: SARS PLpro yeast, HCV inhibitor)
COc1ccc(C(=O)Nc2nnc(SCc3cc(=O)n4cccc(C)c4n3)s2)cc1	none (no result: SARS PLpro yeast, MARV entry inh, HCV inhibitor)
O=S(=O)(c1cc(O)ccc1O)c1cccc2c(S(=O)(=O)c3cc(O)ccc3O)cccc12	HCV inhibitor 10µM (no result: MARV entry inh, LASV entry inh)
CC(=O)c1sc(N)c(C(=O)OC(C)C)c1C	HCV inhibitor 14µM, LASV entry inh inconclusive
CCOc1ccc(S(=O)(=O)Nc2cccc(OC)c2)cc1	MARV entry inh inconclusive, HCMV inh inconclusive, HCV inhibitor 10µM
CC1=C(C(=O)OCCNC(=O)c2ccccc2O)C(c2ccccc2[N+](=O)[O-])C(C(=O)OCC2CCCO2)=C(C)N1 (stereo not given)	MARV entry inh inconclusive, HCMV inh inconclusive, FMDV antiviral 28µM, HCV inhibitor inconclusive, LASV entry inh 10µM
CCc1cccc(C)c1NC(=O)CN1CCCN(Cc2ccccc2Cl)S1(=O)=O	HCMV inh active (no result: SARS PLpro yeast, MARV entry inh, HCV inhibitor)
O=C(Nc1ccc(Cl)c(S(=O)(=O)N2CCOCC2)c1)c1ccccn1	MARV entry inh inconclusive
CCC1C(=O)OC[C@@H]1Cc1cncn1C (stereo not given in full)	none (no result: SARS PLpro yeast, HCMV inh, FMDV antiviral, HCV inhibitor, LASV entry inh)
COc1cccc(NC(=O)COc2cc(O)c3c(c2)OC(C)(C)CC3=O)c1	none (no result: MARV entry inh, LASV entry inh)
Cc1ccc(C(=O)N/C(=C/c2ccc(-c3ccc([N+](=O)[O-])cc3)o2)C(=O)NCCCN(C)C)cc1	MARV entry inh 4µM, HCMV inh inconclusive, LASV entry inh inconclusive (no result: SARS PLpro yeast)
COc1cccc(OCCNc2cc(N3CCCCC3)ccc2[N+](=O)[O-])c1	MARV entry inh inconclusive, HCV inhibitor inconclusive, LASV entry inh inconclusive
Cc1ccc(COc2ccccc2-c2cc(C(=O)N/N=C/c3cccnc3)[nH]n2)cc1	MARV entry inh inconclusive, FMDV antiviral inconclusive, HCV inhibitor inconclusive, LASV entry inh 8.91µM
COc1ccccc1-n1c(=O)n(C)c2c(C(N)=O)nc(-c3cc(OC)c(OC)c(OC)c3)nc21	none (no result: SARS PLpro yeast, MARV entry inh, HCV inhibitor)
O=c1oc2ccccc2cc1-c1csc(NN=C2CCCC2)n1	MARV entry inh inconclusive, LASV entry inh inconclusive
Cc1ccccc1OCCNc1cc(N2CCCCC2)ccc1[N+](=O)[O-]	HCV inhibitor 14µM
COc1ccc(S(=O)(=O)N(C)C)cc1NCC(=O)Nc1ccc(Br)c(C)c1	MARV entry inh inconclusive, HCMV inh inconclusive, HCV inhibitor 10µM
COC(=O)c1sc2cccc(F)c2c1S(=O)(=O)N1CCN(c2cccc(OC)c2)CC1	LASV entry inh inconclusive (no result: SARS PLpro yeast, MARV entry inh, HCV inhibitor)
Cn1cnc([N+](=O)[O-])c1NC(C)(C)C	none
COc1cccc(CNC(=O)c2c(OC)cc(=O)n3c2CCN(C(=O)c2csc(C)n2)CC3)c1	none (no result: SARS PLpro yeast, MARV entry inh, HCMV inh, HCV inhibitor, LASV entry inh)
COc1cccc(-c2nc3cc4c(cc3cc2CN(C(=O)c2cccs2)C2CC2)CCC4)c1OC	FMDV antiviral 32µM (no result: SARS PLpro yeast, MARV entry inh, HCMV inh, HCV inhibitor, LASV entry inh)
COc1ccc(C)cc1-n1nnnc1SCc1csc(C)n1	none
Cc1nn(S(=O)(=O)c2ccc(Cl)cc2)c(C)c1S(=O)(=O)N1CCCCCC1	FMDV antiviral inconclusive (no result: SARS PLpro yeast, MARV entry inh, HCV inhibitor)
CN(C)C(=O)CCc1ccc2c3c([nH]c2c1)[C@]1(CCC2CCCC2)[C@@H](C(=O)N2CCOCC2)C[C@H](CC(=O)NCC24CC5CC(CC(C5)C2)C4)C(=O)N1CC3	FMDV antiviral inconclusive (no result: MARV entry inh, LASV entry inh)
COc1cc(CCC(=O)Nc2ccc(C)c(S(=O)(=O)N(C)C)c2)cc(OC)c1OC	MARV entry inh inconclusive, FMDV antiviral 28µM, HCV inhibitor inconclusive, LASV entry inh inconclusive
CC(C)CC(=O)NCCNC(=O)c1cc(OCC(F)(F)F)ccc1OCC(F)(F)F	none
CCOc1ccc(/C=C/C(=O)Nc2cccc(C(C)=O)c2)cc1	HCV inhibitor 13µM
CNc1nc(NCc2ccccc2)c2ccccc2n1	MARV entry inh 4µM, HCV inhibitor 11µM, LASV entry inh inconclusive
COc1cccc(C2Nc3ccccc3-c3nnc(SCc4ccccc4)nc3O2)c1OC (stereo not given)	none (no result: SARS PLpro yeast, HCV inhibitor)
CCC(=O)N1CCc2cc(S(=O)(=O)Nc3ccc4c(c3)OCCO4)ccc21	MARV entry inh 7.94µM, HCMV inh -86.5, HCV inhibitor 2.82µM
CCOc1cc(C(=O)Nc2cc(C)ccc2C)ccc1OCC(=O)N1CCCCC1	HCMV inh -70.7
